CDC25B-CDK2 inh = human CDC25B-CDK2/CyclinA binding inhibition | P30305+P24941 | z-score (test concentration not listed) | HTRF CDC25B-CDK2/CyclinA binding, anti-His/anti-Flag; active compounds read high | 94,000 compounds, 0.72% hits; in the data active = z-score above about 3.2
TAR Tat displ = HIV-1 TAR-Tat binding disruption; HIV-1 TAR RNA, Tat peptide displacement FRET; active compounds read high; AID 1259389; 100,000 compounds, 0.6% hits; z-score (test concentration not listed); active = z-score of 3 or more in at least 2 runs
A number is an active result; n = inactive; x = no result given; ! = a repeat was not active. Shown are actives, neighbours in structure and some others; about 0.86% of the full set was active somewhere.

SMILES	CDC25B-CDK2 inh	TAR Tat displ
Clc1ccc(C(Cc2ccccc2)NC2CN3CCC2CC3)cc1 (configuration not stated)	n	n
Cc1nn(-c2nc3ccccc3s2)c2c1C(c1ccc(O)cc1)SCC(=O)N2 (configuration not stated)	n	n
CC(C)CCn1c(CC(C)(C)C)nc2ccccc21	n	n
Cn1nc(-c2ccccc2)nc2c(=O)n(C)c(=O)nc1-2	5.8	n
CCCCCn1c(N)c(C(=O)OC)c2nc3ccccc3nc21	n	n
C[C@@H]1O[C@H](n2cnc3c(N)ncnc32)C[C@H]1O	x	n
CCCCOC(=O)C1=C(N)OC(CC(=O)OC)=C(C(=O)OC)C12C(=O)N(C)c1ccccc12 (configuration not stated)	n	x
COc1cccc(CN2CCN(Cc3cc(Br)ccc3O)CC2)c1	16	n
CN1CCc2cc(O)cc3c2[C@H]1Cc1ccc(O)c(O)c1-3	n	x
Cc1c2ccncc2c(C)c2c1[nH]c1ccccc12	4.19	n
NC(N)=N/N=C/c1ccc(/C=N/N=C(N)N)cc1	7.64	x
Nc1c(C(=O)NCc2ccccc2)c2nc3ccccc3nc2n1Cc1ccco1	12.3	n
CNCCc1c[nH]c2ccccc12	n	x
CC(N)[C@H](O)c1ccc(O)c(O)c1 (some centres not stated)	n	x
c1ccc(C2=NN(c3ccccc3)N(c3ccccc3)N2)cc1	n	x
COc1cc2c(cc1O)C(C)NCC2 (configuration not stated)	x	n
Cc1cc2c(C(C)C)c(O)c(O)c(C=O)c2c(O)c1-c1c(C)cc2c(C(C)C)c(O)c(O)c(C=O)c2c1O	n	25.5!
CN1CSC2=C(C#N)C(c3cccc(Br)c3)CC(=O)N2C1 (configuration not stated)	5.23	n
CCC(C)C(=O)O[C@H]1[C@H](O)C2C(CN3CC(C)CCC3[C@@]2(C)O)C2C[C@]34O[C@]5(O)C(OC(=O)C(C)(O)C(C)O)CC[C@@]3(C)C5C(OC(C)=O)[C@@H](OC(C)=O)C4[C@@]21O (some centres not stated)	x	n
Cc1cccc(CNCCc2c[nH]c3ccccc23)c1	15.7	n
C/C(C=C(C#N)C#N)=C/C(=C=N)C#N	n	x
c1ccc2c(c1)[nH]c1cnccc12	x	n
CC(C)=CCCC1=CC(=O)c2c(O)ccc(O)c2C1=O	x	34
Cc1[nH]nc2c1C(c1ccccc1F)SCC(=O)N2 (configuration not stated)	n	n
Cc1cccc(C)c1-n1nnnc1C1(N2CCOCC2)CCCCC1	x	n
SMILES	CDC25B-CDK2 inh	TAR Tat displ
COCCOC(=O)C1=C(N)OC(C)=C(C(=O)OC(C)C)C12C(=O)Nc1ccccc12 (configuration not stated)	n	x
COc1cc(C2C(C#N)=C(N)Oc3c2ccc2ccccc32)cc(OC)c1OC (configuration not stated)	n	x
Fc1ccc(CN2CCN(Cc3ccccc3Cl)CC2)cc1	n	x
COc1ccc(C2SCC(=O)Nc3c2c(C)nn3-c2nc(C)cc(C)n2)cc1OC (configuration not stated)	n	n
CN1CCc2nc(SCc3cccnc3)c(C#N)cc2C1	19	n
C(=N\c1ncn[nH]1)/Nc1ncn[nH]1	n	x
C[n+]1noc(/N=C(\[O-])C(F)(F)F)c1-c1ccccc1	n	x
CC[C@@H](CO)NC(=O)[C@@H]1C=C2c3cccc4[nH]cc(c34)C[C@H]2N(C)C1	4.2	n

Screening data as filed in PubChem.
